A selection: hits, their analogues and other compounds. The true share with any hit is near 11%.
Gal4-VP16 FLuc: counter-screen for ROR gamma inhibitors: Gal4-VP16 reporter; Potency, µM (top dose mostly 53.6 µM), without a hit: at the highest dose activity, negative = inhibition, most hits filed as inhibitors; Drosophila S2 Gal4-VP16 UAS-luciferase, luminescence, 20 h; 310,000 compounds, 3.5% hits; AID 2546;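 further: Gal4-VP16 expression switched on by copper sulfate through the metallothionein promoter; potency means the concentration at half of the fitted maximal effect; on the % scale 0 is the no-effect control and ±100 the full control effect; nearly all actives have a fitted effect of over 50% in size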
RORgamma inh: ROR gamma (mouse) transcription inhibition; Drosophila S2 Gal4-RORgamma UAS-luciferase reporter, 20 h; Potency, µM (top dose mostly 53.6 µM), for inactives: at the top dose activity change, negative = inhibition, most hits filed as inhibitors; 310,000 compounds, 5.4% hits; further: potency means the concentration at half of the fitted maximal effect; on the % scale 0 is the no-effect control and ±100 the full control effect; nearly all actives have a fitted effect of over 60% in size
Target sequence (P51450 whole entry, looked up, the tested form may be a part): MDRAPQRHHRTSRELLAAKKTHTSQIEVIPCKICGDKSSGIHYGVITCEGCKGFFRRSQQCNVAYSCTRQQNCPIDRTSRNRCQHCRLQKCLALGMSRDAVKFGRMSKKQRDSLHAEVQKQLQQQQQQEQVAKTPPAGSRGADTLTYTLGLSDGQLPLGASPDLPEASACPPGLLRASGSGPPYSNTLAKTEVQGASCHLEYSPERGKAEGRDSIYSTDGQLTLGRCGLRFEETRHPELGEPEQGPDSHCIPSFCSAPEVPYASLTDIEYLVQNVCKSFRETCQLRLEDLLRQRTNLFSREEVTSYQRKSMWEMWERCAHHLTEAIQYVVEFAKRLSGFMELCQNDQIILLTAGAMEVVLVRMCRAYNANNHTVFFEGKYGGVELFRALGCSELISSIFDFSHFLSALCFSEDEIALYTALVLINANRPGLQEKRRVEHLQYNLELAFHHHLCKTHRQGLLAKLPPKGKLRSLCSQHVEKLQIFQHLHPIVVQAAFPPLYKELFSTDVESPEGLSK
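Read-out: Photinus luciferase luminescence; inhibitors lower reporter signal. Insect Schneider cells with Gal4-ROR gamma fusion under metallothionein promoter, UAS reporter; 700 uM final copper sulfate induction, 20 hr, ambient temperature.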
MCF10A rereplic: inducers of DNA re-replication in MCF 10A breast cells; 350,000 compounds, 2.9% hits; Potency, µM (titrated, usually from 46.1 µM), for the others: at the highest dose activity, positive = re-replication, hits mostly activators; MCF 10A DNA re-replication, Hoechst nuclear intensity, 48 h; further: potency means the concentration at half of the fitted maximal effect; % of control where 0% means no effect; nearly all actives have a fitted effect of over 50% in size
IL-1B inflam inh: inflammasome signaling inhibition, IL-1 beta readout | THP-1 LPS/ATP IL-1B secretion, AlphaLISA, 16 h; active compounds read low | activity change, % at 57.5 µM | 360,000 compounds, 4.7% hits | AID 743279; in the data active means activity change below about -50%; inconclusive means mostly about -30% to -49%; further: on the % scale 0 is the no-effect control and ±100 the full control effect
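THP-1 cells pretreated 1 hr with compounds (up to 57.5 uM final), then stimulated with LPS (250 ng/mL final) plus ATP (1.25 mM final); secreted IL-1B measured by AlphaLISA after 16 hr, decreased signal indicating inhibition.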
SW480 rerep: inducers of DNA re-replication in SW480 colon cancer cells; SW480 DNA re-replication, Hoechst DNA content imaging, 48 h; AID 624297; 340,000 compounds, 1.8% hits; Potency, µM (doses to about 46.1 µM), for the others: at the top dose re-replication activation, usual class: activators; further: potency means the concentration at half of the fitted maximal effect; % of control where 0% means no effect; nearly all actives have a fitted effect of over 55% in size
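250 cells/well; 23 nL cpd via pin tool; 48 hr, 37 C, 5% CO2; Hoechst 40 min; imager read of total nuclear intensity, ex 405/em 500-530 nm.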
Numbers without * were called inactive; ? = inconclusive; · = no result shown; [ ] = remark or other dose. Unless noted, the call rests on the fitted dose curve; in most records, active means well fitted curve in the direction sought with a large enough effect; inconclusive means small, poorly fitted or top-dose-only effect, or another doubt; inactive means no such curve, though single readings can be large; an effect the other way counts as inactive or inconclusive.

SMILES	Gal4-VP16 FLuc	RORgamma inh	MCF10A rereplic	IL-1B inflam inh	SW480 rerep
Oc1ccc2c(c1)[C@@]13CCCCC1[C@@H](C2)N(CC1CCC1)CC3 (some centres undefined)	4.5%	21.3%	·	·	·
COc1cc(C)c(CNCCc2c[nH]c3ccccc23)cc1C	-5.2%	18.9%	?	-71.8*	?
COc1ccc(/C=C/C=C2C(=O)NC(=S)NC2=O)cc1	·	·	5.8µM*	?	16.4µM*
CCOC(=O)c1c(C)n(Cc2ccccc2)c2ccc(OCC(O)Cn3nc(C)nc3C)cc12 (centres undefined)	-5.7%	-5.6%	9.9%	?	17.7%
CN(C)c1ccc(/C=C/c2cc[n+](C)c3ccccc23)cc1	0.0%[10 µM]	18.5%	?	-101.6*	?
COC(=O)[C@@]1(OC)C[C@@H]2O[C@@]1(C)n1c3ccccc3c3c4c(c5c6ccccc6n2c5c31)C(=O)N(C)C4	-4.0%[10 µM]	-7.8%[10 µM]	·	·	·
CCCCCn1c(=O)c(C(=O)NCCc2ccccc2)c(O)c2ccccc21	?	?	23.1µM*	79.6	2.9%
C/C(=C\[C@@H](N)C(=O)O)CP(=O)(O)O	-6.8%	3.0%	·	·	·
Fc1ccc(CNCCc2c[nH]c3ccccc23)cc1	-4.1%	?	-3.5%	-81.3*	15.2%
O=C(O)c1cc[c]([Hg][Cl])cc1	·	·	12.6%	-101.1*	-1.7%
O=C(CN1C(=O)C(=O)N(C2CCCC2)C1=O)Nc1cc(Cl)ccc1[N+](=O)[O-]	·	·	?	-8.4	-3.5%
Cn1c(=O)c(Oc2ccc(F)cc2)c(O)c2ccccc21	-0.5%	4.1%	9.0%	12.6	-694.4%
CCCCCn1c(=O)c(C(=O)Nc2nc3ccccc3[nH]2)c(O)c2ccccc21	5.2%	-4.2%	?	14.7	-5.1%
C[N+](C)(C)CC1CCCc2ccccc2C1=O (centres undefined)	·	·	13µM*	-10.9	15.6%
Nc1ccc(N2CCN(Cc3ccccc3Cl)CC2)c(Cl)c1	-0.2%	-17.4%	20.6µM*	-3.4	1.6%
CC1N(C)c2cc(NC(=O)c3ccco3)c(P(=O)(Nc3ccc([N+](=O)[O-])cc3)N3CCOCC3)cc2C1(C)C (centres undefined)	-3.9%	?	?	-54.9*	11.0%
C[S@@](=O)CCCCN=C=S	-11.4%	3.16µM*	·	·	·
CCC1OC2(C)C(O)C(/C=C/C=C/C=C/c3oc(=O)cc(OC)c3C)OC1(C)C2OC(C)=O (centres undefined)	·	0.0398µM*	·	·	·
COc1ccc2[nH]cc(CCNCc3cccnc3)c2c1	4.4%	-10.6%	-2.9%	7.0	-21.4%
CCOC(=O)C(O)(c1ccc(N(CC)C(=O)OC)cc1)C(F)(F)F (centres undefined)	6.4%	-2.5%	-1.5%	23.4	-17.5%
Nc1nc(N)nc(NC2CC2)n1	-2.2%	-2.4%	3.2%	·	1.0%
Nc1c(C(=O)OC2CCCCC2)c2nc3ccccc3nc2n1CC1CCCO1 (centres undefined)	-25.7%	11.2µM*	?	?	?
CC/C(=N\Nc1ccccc1)c1c(O)n(C)c(=O)n(C)c1=O	-8.3%	?	13.8%	48.8	-2.6%
COC(C(=O)C(O)C(C)O)C1Cc2cc3cc(OC4CC(OC5CC(O)C(OC)C(C)O5)C(OC(C)=O)C(C)O4)c(C)c(O)c3c(O)c2C(=O)C1OC1CC(OC2CC(OC3CC(C)(O)C(OC(C)=O)C(C)O3)C(O)C(C)O2)C(O)C(C)O1 (centres undefined)	1µM*	1.26µM*	-8.1%	·	-4.4%
O=S(=O)(c1ccc(F)c(F)c1F)N1CCN(c2ncnc3sccc23)CC1	·	·	?	23.8	?
SMILES	Gal4-VP16 FLuc	RORgamma inh	MCF10A rereplic	IL-1B inflam inh	SW480 rerep
Cc1ccc(/C=C2\C(=O)NC(=S)N(c3ccccc3F)C2=O)s1	?	?	5.8µM*	-99.0*	?
COC(=O)c1sccc1NC(=O)c1ccc(C#N)cc1	-8.9%	17.8%	5.0%	0.5	?
CCCOC(=O)c1c(N)n(Cc2cccs2)c2nc3ccccc3nc12	8.7%	?	20.6µM*	-3.3	?
COc1ccc(Cl)cc1NC(=O)CSc1ncnc2c1oc1ccccc12	-1.7%	17.6%	-0.5%	16.5	-153.5%
C[n+]1ccc(-c2ccccc2)c2ccccc21	·	·	-2.5%	53.0	-0.3%
O=c1[nH]c(=S)[nH]c(O)c1/C=C1/C=c2ccccc2=N1	12.6µM*	12.6µM*	?	-99.3*	?
CCN(CC)P(=O)(Nc1ccc([N+](=O)[O-])cc1)c1c(C)nn(CCC#N)c1NC(=O)c1ccc(Cl)cc1Cl (centres undefined)	-7.0%	?	-0.7%	-7.4	9.4%
CCCCn1c(=O)c(C(=O)Nc2ccccc2C)c(O)c2ccccc21	-24.3%	?	-5.0%	29.9	-0.4%
CC1C(=O)OC2O[C@]3(C)CC[C@H]4C(C)CCC1[C@]24OO3 (some centres undefined)	-5.0%	-1.9%	·	·	·
COc1ccc(CC2NC[C@H](O)[C@H]2OC(C)=O)cc1 (some centres undefined)	0.794µM*	0.631µM*	·	·	·
CNc1ccc2oc(C[C@@H]3OC4(CC[C@@H]3C)O[C@H](C(C)C(=O)c3ccc[nH]3)[C@H](C)C[C@H]4C)nc2c1C(=O)O (some centres undefined)	·	1.78µM*	·	·	·
CN(C)C1CSSSC1	-1.5%	?	·	·	·
CC(C)(C)c1cc([N+](=O)[O-])cc(C(C)(C)C)c1O	4.47µM*	14.1µM*	13.1%	-16.2	-13.1%
Oc1ccc2c3c1O[C@H]1c4[nH]c5c(c4C[C@@]4(O)[C@@H](C2)N(CC2CC2)CC[C@]314)C[C@]1(O)[C@H]2Cc3ccc(O)c4c3[C@@]1(CCN2CC1CC1)[C@@H]5O4	-4.4%	29.0%	·	·	·
CC[C@H]1CC2CN3CCc4c([nH]c5cc(OC)ccc45)[C@](C(=O)OC)(C2)[C@H]13	·	·	?	3.5	0.731µM*
O=C(O)c1ccccc1SCC(=O)N1c2ccccc2Sc2ccccc21	14.1µM*	-12.2%	?	16.1	-56.2%
OC(CNCCc1c[nH]c2ccccc12)c1ccccc1 (centres undefined)	0.8%	-0.5%	?	-56.6*	0.2%
CCCC(Cn1cncn1)c1ccc(Cl)cc1Cl (centres undefined)	15.0%	-20.0%	·	·	·
C1=NCCc2c1[nH]c1ccccc21	·	·	16.4µM*	50.2	4.11µM*
C[C@@H](N)Cn1ccc2cc(F)c(Cl)cc21	-5.2%	10.0%	·	·	·
O=c1c2cc(N3CCOCC3)ccc2[nH]c(=S)n1Cc1ccc(Cl)cc1	0.562µM*	8.91µM*	2.59µM*	0.0	12.8%
CC1Cc2c(cnc3c2CN(C)CC3)CO1 (centres undefined)	2.7%[10 µM]	-9.3%[10 µM]	·	·	·
CCOC(=O)C(O)(c1ccc(NC(=S)NC(=O)c2ccc(Cl)cc2Cl)c(C)c1)C(F)(F)F (centres undefined)	?	12.6µM*	?	-54.4*	21.9%

Compound activity from PubChem BioAssay.
